Reference: paper PMC6664820, “Novel natural and synthetic inhibitors of solute carriers SGLT1 and SGLT2” (Pharmacology Research & Perspectives, 2019)
Hit rate of the full screen: of about 1,900 compounds, about 40 (2%) showed an effect of 50% or more. The entries come from a sample that favours strong results as a whole.

molecular target: human SGLT1 (hSGLT1) (human, UniProt P13866); test: primary screen, percent of control activity; higher = less effect of the substance; parameters: single well; details: 50 µM
Description: Two days before the assay, CHO‐wild type and CHO‐hSGLT1 cells were seeded in maintenance medium at 25 000 cells/well in clear‐bottom black 96‐well cell culture plates. Before the assay, cells were washed 3 times with 150 μL/well D‐glucose free DMEM with 0.3% (w/v) BSA. Library compounds at 50 μmol/L (singlicate) prepared in D‐glucose free DMEM with 160 μmol/L 1‐NBD‐glucose and 0.3% (w/v) BSA and negative controls (triplicate) were added at 100 μL/well and placed in a humidified incubator at 37°C with 5% CO2 for 90 minutes. Next, cells were washed 3 times with DMEM with 0.3% (w/v) BSA (150 μL/well). Care was taken to remove all medium after the last wash. Finally, 1‐NBD‐glucose was extracted from the cells by adding 10 μL/well isopropanol and orbital shaking for 5 minutes at 600 rpm, followed by incubation in the dark for 30 minutes. Fluorescence was measured on a Tecan Infinite M200 Microplate Reader (Tecan, Männedorf, Switzerland) with excitation at 445 nm and emission at 525 nm. The amount of 1‐NBD‐glucose taken up by the CHO‐wild type or CHO‐hSGLT1 cells in the presence or absence of test compounds was interpolated from 1‐NBD‐glucose calibration standards. The background uptake by CHO‐wild type was subtracted from the uptake by CHO‐hSGLT1. Background corrected uptake with test compound was expressed as a percentage of corrected uptake without test compound.

Chain of human SGLT1 (hSGLT1) (P13866 whole entry, looked up): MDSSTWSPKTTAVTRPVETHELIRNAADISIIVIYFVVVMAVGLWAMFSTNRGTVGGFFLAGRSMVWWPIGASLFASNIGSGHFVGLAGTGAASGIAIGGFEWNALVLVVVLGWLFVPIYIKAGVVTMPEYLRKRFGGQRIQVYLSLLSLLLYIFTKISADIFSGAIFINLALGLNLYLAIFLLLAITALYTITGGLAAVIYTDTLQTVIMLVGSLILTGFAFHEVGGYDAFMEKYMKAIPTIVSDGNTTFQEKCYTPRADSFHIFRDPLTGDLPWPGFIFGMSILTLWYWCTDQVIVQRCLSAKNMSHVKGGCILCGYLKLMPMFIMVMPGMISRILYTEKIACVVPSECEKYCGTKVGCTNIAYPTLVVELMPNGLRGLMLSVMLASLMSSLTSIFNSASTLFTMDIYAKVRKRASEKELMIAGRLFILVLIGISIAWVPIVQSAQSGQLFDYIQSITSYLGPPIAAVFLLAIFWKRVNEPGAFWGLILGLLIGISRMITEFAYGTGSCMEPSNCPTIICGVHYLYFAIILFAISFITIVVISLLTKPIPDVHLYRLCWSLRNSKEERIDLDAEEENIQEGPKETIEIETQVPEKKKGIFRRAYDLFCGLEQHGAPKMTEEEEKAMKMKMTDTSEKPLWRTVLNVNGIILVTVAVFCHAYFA

| Structure (SMILES) | NORMALIZED SGLT1 ACTIVITY (%) |
| --- | --- |
| CC(CN1c2ccccc2Sc2ccccc21)N(C)C.Cl (centres unmarked) | 87% |
| Oc1c(Cl)cc(Cl)c2cccnc12 | 48% |
| COC(=O)Nc1nc2ccc(S(=O)c3ccccc3)cc2[nH]1 (centres unmarked) | 125% |
| COc1cc2ccc(=O)oc2c(OC)c1OC | 257% |
| Cc1ccc(N(CC2=NCCN2)c2cccc(O)c2)cc1.Cl | 62% |
| CCOc1nc2cccc(C(=O)OC(C)OC(=O)OC3CCCCC3)c2n1Cc1ccc(-c2ccccc2-c2nnn[nH]2)cc1 (centres unmarked) | 36% |
| Cl.OC(CCN1CCCC1)(c1ccccc1)C1CCCCC1 (centres unmarked) | 45% |
| CC(=O)O[C@H]1CC[C@@]2(C)C(CC[C@]3(C)C2C(=O)C=C2C4[C@@H](C)[C@H](C)CC[C@]4(C(=O)O)CC[C@]23C)C1(C)C (some centres unmarked) | 37% |
| CO[C@@]1(NC(=O)C(C(=O)[O-])c2ccc(O)cc2)C(=O)N2C(C(=O)[O-])=C(CSc3nnnn3C)CO[C@@H]21.[Na+].[Na+] (some centres unmarked) | 97% |
| CNC[C@@H](O)c1ccc(O)c(O)c1.O=C(O)C(O)C(O)C(=O)O | 105% |
| CC(=O)OCC1=C(C(=O)[O-])N2C(=O)[C@@H](NC(=O)Cc3cccs3)[C@H]2SC1.[Na+] | 140% |
| CC(C)NC(=N)NC(=N)Nc1ccc(Cl)cc1.Cl | 130% |
| COc1c2c(cc3c1OCO3)CC[N+](C)=C2.[Cl-] | 98% |
| O=c1c(O)cccc2cc(O)c(O)c(O)c12 | 137% |
| COc1ccc2[nH]cc(CCN)c2c1.Cl | 120% |
| CC1(C)Oc2ccc3ccc(=O)oc3c2CC1O (centres unmarked) | 159% |
| Cn1c(=O)c2c(ncn2CCCl)n(C)c1=O | 183% |
| CCCCCCCCCCCCCCCCCC(=O)O.CC[C@H]1OC(=O)[C@H](C)[C@@H](O[C@H]2C[C@@](C)(OC)[C@@H](O)[C@H](C)O2)[C@H](C)[C@@H](O[C@@H]2O[C@H](C)C[C@H](N(C)C)[C@H]2O)[C@](C)(O)C[C@@H](C)C(=O)[C@H](C)[C@@H](O)[C@]1(C)O | 106% |
| CC(=O)OCC(=O)[C@H]1CC[C@H]2[C@@H]3CCC4=CC(=O)CC[C@]4(C)[C@H]3CC[C@]12C | 114% |
| CC(=O)/C(=C\c1ccccc1)CC(=O)O | 142% |
| COc1ccc(-c2cc(=O)c3c(O)cc(O[C@H]4O[C@H](CO[C@@H]5O[C@@H](C)[C@H](O)[C@@H](O)[C@H]5O)[C@@H](O)[C@H](O)[C@H]4O)cc3o2)cc1 | 121% |
| COc1cc(-c2coc3cc(O[C@@H]4O[C@H](CO)[C@@H](O)[C@H](O)[C@H]4O)c(OC)c(O)c3c2=O)cc(O)c1OC | 111% |

| Structure (SMILES) | NORMALIZED SGLT1 ACTIVITY (%) |
| --- | --- |
| CCC1(c2ccc(N)cc2)CCC(=O)NC1=O (centres unmarked) | 108% |
| COc1ccc2c(c1)OC/C(=C\c1ccc(OC)c(O)c1)C2=O | 140% |
| CCCc1ncc(C[n+]2ccccc2C)c(N)n1.Cl.[Cl-] | 87% |
| Cl.Cl.NCCc1c[nH]cn1 | 140% |
| COc1cc(O)cc(/C=C/c2ccccc2)c1 | 494% |
| C=C[C@H]1CN2CC[C@H]1C[C@H]2[C@H](O)c1ccnc2ccccc12 | 77% |
| C[C@@H]1CC[C@@]2(NC1)O[C@H]1C[C@H]3C4CC=C5C[C@@H](O)CC[C@]5(C)C4CC[C@]3(C)C1[C@@H]2C (some centres unmarked) | 109% |
| CC(=O)O[C@@H]1CC2C(C)(C)C(=O)C3OC3[C@]2(C)C2CC[C@@]3(C)[C@H](c4ccoc4)OC(=O)C4OC43[C@@]21C (some centres unmarked) | 138% |
| CC(C)=CCCC1(C)C=Cc2c(O)c3c(c(CC=C(C)C)c2O1)OC12C(=CC4CC1C(C)(C)OC2(C/C=C(/C)C(=O)O)C4=O)C3=O (centres unmarked) | 163% |
| Cl.Cl.O=C(O)COCCN1CCN(C(c2ccccc2)c2ccc(Cl)cc2)CC1 (centres unmarked) | 141% |
| CCN(CC)CC(=O)Nc1c(C)cccc1C.Cl | 72% |
| CN1CCN(CC/C=C2/c3ccccc3Sc3ccc(S(=O)(=O)N(C)C)cc32)CC1 | 116% |
| CN(C)CCCN1c2ccccc2Sc2ccc(C(F)(F)F)cc21.Cl | 62% |
| C[C@H]1OC(n2cc(F)c(=O)[nH]c2=O)C(O)[C@@H]1O (some centres unmarked) | 112% |
| CC(=O)Oc1ccc(Cl)c2cccnc12 | 202% |
| CN(C)CCCN1c2ccccc2Sc2ccccc21.Cl | 38% |
| O=C1CN(/N=C/c2ccc([N+](=O)[O-])o2)C(=O)N1 | 159% |
| O=[N+]([O-])c1ccc(O)c([N+](=O)[O-])c1 | 145% |
| COC(=O)c1c(OC)cc2c(c1C)Oc1c(Cl)c(O)c(Cl)c(C)c1C(=O)O2 | 520% |
| COc1ccc2c(=O)cc(-c3ccccc3OC)oc2c1 | 139% |
| CC(=O)O[C@H]1CC[C@@]2(C)C(C[C@@H](OC(C)=O)[C@@]3(C)C4=CC(=O)O[C@@H](c5ccoc5)[C@]4(C)CCC23)C1(C)C (some centres unmarked) | 358% |
| CC(=O)O[C@@H]1c2c(ccc3ccc(=O)oc23)OC(C)(C)[C@@H]1OC(=O)CC(C)C | 51% |

| Structure (SMILES) | NORMALIZED SGLT1 ACTIVITY (%) |
| --- | --- |
| CC(C)CC(N(C)C)C1(c2ccc(Cl)cc2)CCC1.Cl (centres unmarked) | 28% |
| O=C1CN(/N=C/c2ccc(-c3ccc([N+](=O)[O-])cc3)o2)C(=O)[N-]1.[Na+] | 103% |
| NS(=O)(=O)c1cc2c(cc1C(F)(F)F)NC(Cc1ccccc1)NS2(=O)=O (centres unmarked) | 125% |
| CCCCCCc1ccc(O)cc1O.Nc1c2ccccc2nc2ccccc12 | 383% |
| CC1(C)C(=O)C=C[C@@]2(C)C1C[C@@H](O)[C@]1(C)C2CC[C@@]2(C)[C@H](c3ccoc3)OC(=O)[C@H]3O[C@]321 (some centres unmarked) | 103% |
| O=S(=O)(O)O.Oc1cccc2cccnc12 | 127% |
| COc1cc(O)c(C(=O)c2ccccc2)cc1O | 235% |
| OC[C@H]1O[C@@H](n2cnc3c(NCc4ccco4)ncnc32)[C@H](O)[C@@H]1O | 142% |
| COC(=O)CC1C(C)(C)C(OC(C)=O)[C@@H]2[C@@H](OC(C)=O)[C@]34O[C@@]2(O)[C@]1(C)C3CC[C@]1(C)C4=CC(=O)O[C@H]1c1ccoc1 (some centres unmarked) | 94% |
| Oc1c(Cl)cc(Cl)c(Cl)c1Cc1c(O)c(Cl)cc(Cl)c1Cl | -43% |
| CC(CN(C)C)CN1c2ccccc2Sc2ccccc21.O=C(O)C(O)C(O)C(=O)O (centres unmarked) | 45% |
| COc1cccc(OC)c1OCCNCC1COc2ccccc2O1.Cl (centres unmarked) | 72% |
| C[C@H]1O[C@@H](O[C@H]2[C@@H](O)C[C@H](O[C@H]3[C@@H](O)C[C@H](O[C@H]4CC[C@@]5(C)[C@H](CC[C@@H]6[C@@H]5CC[C@]5(C)[C@@H](C7=CC(=O)OC7)CC[C@]65O)C4)O[C@@H]3C)O[C@@H]2C)C[C@H](O)[C@@H]1O | 111% |
| CC(=O)Nc1ccccc1 | 112% |
| CC(C)=CCC[C@](C)(O)C1CC=C(C)CC1 (some centres unmarked) | 99% |
| O=C(Cc1ccccc1)NO | 95% |
| COc1ccc(C(c2ccc(OC)cc2)C(Cl)(Cl)Cl)cc1 | 42% |
| C[C@H]1CC2C3CCC4=CC(=O)C=C[C@]4(C)[C@@]3(F)[C@@H](O)C[C@]2(C)[C@@]1(O)C(=O)CO (some centres unmarked) | 241% |
| CN(C)CCC=C1c2ccccc2CCc2ccccc21.Cl | 59% |
| O=C(O)c1cc(O)c(=O)c2c(O)c(O)ccc2c1 | 141% |
| CC(C)CCCC(C)C1CCC2C3CC(=O)[C@H]4C[C@@H](O)CC[C@]4(C)C3CC[C@]12C (some centres unmarked) | 107% |
